Measured values from ChEMBL document CHEMBL3988442, “University of Dundee, Small-Polar-MMV Screening Library” (2021).
Hit rate of the full screen: of about 48,000 compounds, about 13,000 (27%) showed an effect of 50% or more. Some of the results follow.

These molecules were tested on Wolbachia pipientis (assay: Anti-Wolbachia Cell-Based Screen). Details: 5 µM.
Type: functional
Design: scale not given: in the data most compounds retested in dose-response had high values

Compound | Percent Effect
Cc1nn(C)c(C)c1C(C)NC(=O)Nc1cccnc1N1CCCC1 (centres undefined) | 8.996%
COCCN(Cc1ccc(C)o1)C(=O)Nc1ncc(C)s1 | 4.146%
Cc1ccc(F)cc1NC(=O)C1CCCN1C(=O)C(C)C (centres undefined) | -3.665%
Cc1cc(C)n(CCC(=O)N2CCCCC2c2nccs2)n1 (centres undefined) | 97.13%
CS(=O)(=O)N1C[C@@H]2CC[C@H](C1)N(C(=O)CCn1cnc3ccccc31)C2 | 6.293%
Cc1cc(NC(=O)CCN2CCn3c(nnc3C3CC3)C2)no1 | -0.2298%
CN(C)c1ncccc1CNS(=O)(=O)c1cc(F)cc(F)c1 | 128.3%
CC(=O)NC1CCN(c2ccc(C#N)cc2C(F)(F)F)CC1 | 29.91%
O=C(C1CCCN(Cc2cccnc2)C1)N1CCc2sccc2C1 (centres undefined) | 6.643%
COCc1noc(Cn2c(=O)[nH]c3ccccc32)n1 | 93.82%
C1CC(CN2C[C@@H]3C[C@@H](c4nnc(C5CC5)o4)O[C@@H]3C2)CCO1 | 101.2%
COCCN1CCC(C(=O)N(C)CCOc2ccc(C)cc2Cl)C1 (centres undefined) | -22.94%
CCc1nnc(Nc2cc(C)nc(C3CN(C(C)=O)CCO3)c2)s1 (centres undefined) | 108.4%
Cc1ccccc1OCCCC(=O)NCc1ccnc(O)c1 | 0.1065%
COCCN(Cc1cnn(C)c1)Cc1ccc(C)o1 | 2.974%
Cc1ccc(C(=O)N2CCN(S(C)(=O)=O)CC2)cc1N1CCNC1=O | 0.6513%
Cc1nc(CN2C(=O)CC[C@@H]3[C@H]2CCN3C(=O)C2CCOCC2)cs1 | -12.01%
CN1CCC2(COCCN(Cc3ccc4c(c3)OCO4)C2)C1.O=C(O)C(F)(F)F.O=C(O)C(F)(F)F (centres undefined) | -6.126%
CC(C)OCCOCc1cccc(NC(=O)NCCn2ccnc2)c1 | 1.646%
COc1cccc(-c2noc(-c3ccc(NCCCN)nc3)n2)c1OC | -11.46%
Cc1nnc2n1CCN(C(=O)CN1C(=O)CSc3ccccc31)C2 | -16.29%
Cc1nc(CN2CCC2(CCCc2ccccn2)C(=O)N(C)C)co1 (centres undefined) | 74.52%
O=C(O)C(F)(F)F.O=C(O)C(F)(F)F.c1csc(CN2CC3(CCN(Cc4ccsc4)C3)C2)n1 | -7.051%
CC(=O)N(C)C(c1cccc(F)c1)c1ccccn1 (centres undefined) | 87.32%
CN(C)c1ccccc1C(=O)N1CCOC2(CNCCOC2)C1 (centres undefined) | -52.05%

Compound | Percent Effect
O=C1CCCN1CCN1CC[C@@]2(O)CCN(c3ncccn3)C[C@H]2C1 | -11.72%
N#Cc1cccc(N2CCCC3(CCC(=O)N(C4CCCC4)C3)C2)n1 (centres undefined) | 106.1%
Cc1cc(S(=O)(=O)NCC(C)(O)CN(C)C)c(F)cc1F (centres undefined) | 86.13%
Cc1ccc(F)c(C(=O)N2CCN(S(C)(=O)=O)[C@@H](C)C2)c1 | 7.436%
Cc1ncsc1CCC(=O)NCc1csc(N(C)C)n1 | 8.732%
Cc1ncc2c(n1)CN(CC(=O)Nc1nnc(C)s1)CC2 | 120.8%
CC(C)Oc1cccc(C(O)CNC(=O)Nc2cccs2)c1 (centres undefined) | -15.38%
Cn1c(CC2CCS(=O)(=O)C2)nnc1SCCOc1cccc(Cl)c1 (centres undefined) | -0.5002%
CCc1nc(C)c([C@H]2CN(C)C[C@@H]2C(=O)Nc2ccccc2F)[nH]1 | -8.421%
CCn1ccnc1CN1C[C@@H](NC(=O)C2CC2)[C@H](c2ccc(C)cc2)C1 | -6.865%
O=C(Cc1noc2ccccc12)N1CCCC1c1noc(C2CC2)n1 (centres undefined) | 8.423%
c1cncc(O[C@H]2COCCN(CC3CC3)C2)c1 | -6.13%
Cc1c(F)cc(C(=O)O)cc1S(=O)(=O)Nc1ccc(F)c(C#N)c1 | 122.4%
Fc1ccc(CC2CCN(Cc3cscn3)CC2)cc1 | 6.196%
Cc1cccc(CN2C[C@@H]3CN(C(=O)c4conc4C)C[C@@H]3C2=O)c1 | 2.313%
COc1ccc(F)cc1S(=O)(=O)N1CCC(OC)CC1 | 11.35%
COCc1nc(CNC2CCC3(CCNCC3)CC2)no1 | -7.512%
CC(=O)N1CCN(c2ccccc2CNc2cncc(C)c2)CC1 | -7.391%
Cc1ccc(N2CCO[C@H]3[C@H](OCC(=O)N4CCCC4)CC[C@@H]32)cc1.O=C(O)C(F)(F)F | -12.38%
Cc1ccc2c(n1)N(CCN(C)C)CCN(C(=O)c1cccs1)C2.O=C(O)C(F)(F)F.O=C(O)C(F)(F)F | -13.61%
CC(NC(=O)Nc1nnc(-c2ccccn2)s1)C(=O)OC(C)(C)C (centres undefined) | 4.269%
CC1=NOC(C(=O)N2CCC(O)(c3ccc4nc(C)ccc4c3)CC2)C1 (centres undefined) | -15.54%
CC(Nc1ccc(CCN2CCCCC2)cc1)C(=O)N(C)CCC#N (centres undefined) | -7.662%
CN(C)c1ncnc2c1CCN(C(=O)CN1CCCCC1)C2 | -9.788%
CCc1n[nH]c(C2CN(C(=O)c3ccc(Cl)cn3)CCO2)n1 (centres undefined) | 105.2%

Compound | Percent Effect
CC(C)C(C)N1Cc2cccc(NCC(=O)N(C)C)c2C1 (centres undefined) | 11.84%
Cc1nc(C(=O)N2CCC(Nc3cccnn3)CC2)cs1 | -1.209%
CCC1CN(CC(=O)NCCOC)CCO1 (centres undefined) | -3.161%
N#Cc1ccc(N2CCN(c3ccc4nncn4n3)CC2)nc1 | -1.975%
Oc1nnc(-c2cccs2)c2sc(N3CCCC3)nc12 | -2.433%
CC(=O)N[C@@H]1CN(Cc2nccn2C)C[C@H]1c1ccc(C)cc1 | -2.996%
Cc1noc(C)c1C(=O)NCCN1CCN(S(C)(=O)=O)CC1 | 1.414%
CC(=O)N1CCN(Cc2ccc(F)c(C(F)(F)F)c2)CC(O)C1 (centres undefined) | -17.39%
NC1CCCCN(Cc2cc(C3CCCCC3)no2)C1 (centres undefined) | 4.436%
Cc1cccc2cc(C(=O)N3CCSCC3)n(C)c12 | -17.56%
Cc1c(CN2CCCC2(C)C(=O)NC2CCCC2)cnn1C (centres undefined) | 156.7%
O=C(NCCc1nnc2n1CCC2)N(Cc1ccco1)C1CCCC1 | -12.78%
CCN1CC2(CCN(C(=O)C(C)Oc3ccc(F)cc3Cl)CC2)CC1=O (centres undefined) | -0.3825%
CN(C)C(=O)c1n[nH]c2c1CN(CC1CCC1)C2.O=C(O)C(F)(F)F.O=C(O)C(F)(F)F | 93.12%
CCN(CC)CCNC(=O)c1cnc(C(C)(C)C)s1 | -7.701%
Fc1cc(CN2CCOC3(CCOCC3)C2)ccc1OC(F)F | -0.1745%
CCCC(C)Sc1nnnn1C1CCOCC1 (centres undefined) | -26.91%
CC(CO)Nc1ccc(-c2nc(Cc3ccc(F)cc3)no2)cn1 (centres undefined) | -69.59%
O=S(=O)(c1ccccc1)N1CCN(CCn2ccnc2)CC1 | -17.14%
COc1ccccc1N1CCN(C(=O)CCn2ccc(C)n2)CC1(C)C | -8.619%
Cc1cccc(NC(=O)CN2C(=O)CC(C)(C)c3ccccc32)n1 | 106.1%
COc1ccccc1CNC(C)c1ccc2[nH]c(=O)[nH]c2c1 (centres undefined) | 98.3%
CC(C)C(C(=O)N1CCCN(Cc2cnn(C)c2)CC1)n1cncn1 (centres undefined) | -6.037%
CN1CC[C@H](N(Cc2ccccc2)Cc2ccccc2)C[C@H](O)C1 | 97.14%
CCC(=O)Nc1cccc(OCC(=O)N(C)Cc2ccon2)c1 | -42.8%

Compound | Percent Effect
C/C=C(\C)CN1CCC2(CCC(=O)N2OCc2ccccc2F)CC1 | 2.227%
Cc1ccnn1-c1ccc(C(=O)N2CCN(c3cnccn3)CC2)cc1 | 15.98%
N#Cc1ccc(CN2C[C@@H]3OCC(=O)N(CC(N)=O)[C@@H]3C2)cc1 | -3.646%
COC(=O)CC(NC(=O)CCn1cccn1)c1ccc(C)cc1 (centres undefined) | -17.18%
CCc1nc(C)c([C@H]2CN(C)C[C@@H]2C(=O)NCc2ccccn2)[nH]1 | -14.52%
CC(C)N(Cc1ccc(C#N)cc1)C(=O)Nc1ccncc1 | -13.59%
Cc1ccccc1S(=O)(=O)NC(=O)CSc1ccc2c(c1)OCCO2 | -12.34%
Cc1nn(C)c(C)c1NC(=O)CN1CCOC(Cn2cccn2)C1 (centres undefined) | -5.215%
Cc1nnc([C@@]23CCO[C@@H]2CCN(Cc2cccc4ccccc24)C3)o1 | 98.73%
O=C(N[C@H]1CN(C2CCOCC2)C[C@@H]1C1CC1)c1ccon1 | -9.557%
COc1cccc(CN2C[C@H]3CCNCC[C@H]3S2(=O)=O)c1 | 18.94%
CCCOc1ccc(C(=O)N2CC[C@H]3CC[C@@H](C2)N3)cc1Cl | -21.75%
O=C(CCNc1ncccn1)NCCOc1ccc2c(c1)CCC2 | 1.956%
O=C(Nc1ccccc1OCCc1ccccn1)NC1CCOCC1 | -2.172%
Cc1ccnn1CCC(=O)N1CCCC[C@@]2(C)[C@@H]1CCC(=O)N2C | 76.68%
Cc1nc(-c2ccc(CC(=O)N3CCNC(=O)C3)cc2)cs1 | -10.4%
COc1cc(CC(=O)Nc2cccc(C(=O)N(C)C)n2)ccc1C | -9.433%
CNC(=O)C1Cn2ccnc2C2(CCN(C(=O)c3ccccn3)CC2)O1 (centres undefined) | -8.502%
Cc1cccc(OC2CCN(c3ncc(C#N)cc3Cl)CC2)n1 | -14.79%
O=C(CS(=O)(=O)Cc1ccccc1)NC1CCCCNC1=O (centres undefined) | 109%
C1CC(CN2C[C@H]3CC[C@@H]2CN(Cc2nnc(C4CC4)o2)C3)C1 | 1.497%
CNCC(=O)N1CCCC1c1n[nH]cc1-c1ccccc1F.Cl (centres undefined) | 165.9%
COc1cc(CNCc2c(C)nn(C)c2N(C)C)ccc1C | 5.351%
COc1ccc(CN2CCC3(CC2)CC(CC(=O)NC(C)C)CO3)cc1.O=C(O)C(F)(F)F (centres undefined) | 102.4%
